Data from PubChem BioAssay.
The source made the active and inactive calls. Unless noted, no rule for the calls is given here.

How the values were obtained:
[1] = test system: Wnt5a (protein binding on small-molecule microarray); assay: small molecules binding Wnt5a protein – biophysical, small-molecule microarray, 635/667 nm fluorescence, primary screen (AID 1142); details: 635 nm fluorescence, higher = more signal;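 also: fluorescence read at 667 nm with signal to noise per printed feature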
[2] = ATP-based viability of Huh7 replicon cells – cell-based, CellTiter-Glo luminescence, basal, 48 h, cytotoxicity control for HCV replication inhibitor project, primary screen (AID 1143); details: higher = more signal, called active from +8 up or from −8 down;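 also: Huh7 hepatoma cells carrying a hepatitis C replication reporter with no stimulus; test concentration not given here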
[3] = Pseudomonas biofilm growth suppression – PAO1 strain, BacTiter-Glo luminescence, LB-PBS, primary screen (AID 1144); details: P. aeruginosa PAO1 biofilm, 12 h, higher = more signal
[4] = basal CRE-LacZ reporter activity in PC12 – cell-based, unstimulated, primary screen (AID 1145); details: no forskolin, luminescence, 4.5 h, higher = more signal, called active from +8 up or from −8 down
[5] = forskolin-driven CRE-LacZ activity in PC12 – cell-based, CRE-LacZ reporter, forskolin-stimulated, primary screen (AID 1146); details: luminescence, 4.5 h, higher = more signal, called active from +8 up or from −8 down;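 also: PC12 cells with 6xCRE LacZ reporter stimulated by forskolin 10 µM; beta-galactosidase reporter signal reflecting CREB driven transcription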
[6] = biological target: Streptavidin (Streptomyces avidinii) (UniProt P22629); assay: compounds binding control protein streptavidin – biophysical, small-molecule microarray, 635/667 nm fluorescence, artefact control for SMM compound annotation, primary screen (AID 1147); details: higher = more signal;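 also: signal reflects streptavidin binding to arrayed compounds as a control protein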
Streptavidin (Streptomyces avidinii), sequence (P22629 whole entry, looked up): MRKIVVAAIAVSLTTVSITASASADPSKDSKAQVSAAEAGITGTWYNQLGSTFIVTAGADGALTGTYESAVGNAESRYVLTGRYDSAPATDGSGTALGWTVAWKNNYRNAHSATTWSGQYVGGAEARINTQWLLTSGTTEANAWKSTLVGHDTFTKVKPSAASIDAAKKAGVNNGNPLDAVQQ

[7] = probe aInhba binding on compound microarray – biochemical, small-molecule microarray, 635/667 nm fluorescence, primary screen (AID 1148); details: higher = more signal;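 also: score merges 667nm spot fluorescence with signal-to-noise for antibody binding to printed compounds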
Torsin-1A (Homo sapiens) [8] = biological target: Torsin-1A (Homo sapiens) (UniProt O14656); assay: TOR1A wild-type binding on microarray – cell lysate, small-molecule microarray, lysate, 635/667 nm, primary screen (AID 1149); details: COS7 hTOR1A-WT lysate, 635 nm fluorescence, higher = more signal
Torsin-1A (Homo sapiens), sequence (O14656 whole entry, looked up): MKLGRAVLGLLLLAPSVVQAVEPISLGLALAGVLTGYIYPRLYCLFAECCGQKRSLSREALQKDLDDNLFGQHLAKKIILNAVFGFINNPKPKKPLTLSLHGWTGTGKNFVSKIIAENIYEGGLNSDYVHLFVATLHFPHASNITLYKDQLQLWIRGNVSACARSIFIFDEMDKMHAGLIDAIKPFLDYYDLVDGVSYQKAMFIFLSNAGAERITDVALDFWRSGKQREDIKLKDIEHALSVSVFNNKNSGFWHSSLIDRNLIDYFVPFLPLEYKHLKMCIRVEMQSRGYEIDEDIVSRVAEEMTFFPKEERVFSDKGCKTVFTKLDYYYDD

Torsin-1A (Homo sapiens) [9] = biological target: Torsin-1A (Homo sapiens) (UniProt O14656); assay: torsin A mutant lysate binding on microarrays – cell lysate, small-molecule microarray, COS7 lysate, 635/667 nm fluorescence, primary screen (AID 1150); details: COS7 hTOR1A mutant lysate, 635 nm fluorescence, higher = more signal;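 also: score pools 667 nm emission and signal to noise measuring lysate protein binding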
[10] = test system: Sonic hedgehog protein (Shh); assay: Sonic hedgehog microarray binding compounds – biochemical, small-molecule microarray, 635/667 nm fluorescence, primary screen (AID 1151); details: 635 nm fluorescence, higher = more signal;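 also: Shh protein binding to compounds spotted on small-molecule microarray slides; score combines spot fluorescence intensity with signal-to-noise across triplicate slides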
[11] = optical density shifts of acrAB sulA E. coli – strain DRC41, OD650, 48 h, E. coli filamentation inducer project, primary screen (AID 1152); details: higher = more signal, called active from +8 up or from −8 down;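 also: E. coli MC1000 strain DRC41 lacking acrAB efflux pump and sulA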
[12] = probe aLefty1 binding on compound microarray – biochemical, small-molecule microarray, 635/667 nm fluorescence, primary screen (AID 1153); details: higher = more signal;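 also: score merges spot fluorescence with signal-to-noise ratio from the scanned slide images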
[13] = plasmodial surface anion channel blockers, osmotic lysis – cell-based, P. falciparum Indochina, OD700, 1 h, primary screen (AID 1154); details: P. falciparum Indochina infected RBC osmotic lysis, higher = more signal, called active from +8 up or from −8 down
[14] = plasmodial surface anion channel blockers, osmotic lysis – cell-based, P. falciparum Indochina, OD700, 2 h, primary screen (AID 1155);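 also: lysis reports solute entry through the parasite surface anion channel PSAC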; details: P. falciparum Indochina infected erythrocytes, higher = more signal, called active from +8 up or from −8 down
[15] = changes in parasitized red cell lysis, either direction – P. falciparum Indochina, OD700, 3 h, PSAC antagonist project, primary screen (AID 1156); details: P. falciparum-infected erythrocytes, osmotic lysis, higher = more signal, called active from +8 up or from −8 down
[16] = plasmodial surface anion channel blockers, osmotic lysis – cell-based, P. falciparum Indochina, OD700, 18 h, primary screen (AID 1157); details: P. falciparum Indochina infected erythrocytes, osmotic lysis OD700, 18 h; higher = more signal, called active from +8 up or from −8 down
[17] = S6 kinase pathway phospho-S6 level changes – cell-based, A549, cytoblot, luminescence, serum-stimulated, primary screen (AID 1158); details: 5 h, higher = more signal;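 also: serum-stimulated A549 lung adenocarcinoma cells; signal is phosphorylated S6 detected by cytoblot immunostaining with HRP secondary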
[18] = biological target: NADPH oxidase 2 (Homo sapiens) (UniProt P04839); assay: compounds shifting NOX2 Amplex Red fluorescence – cell-based, HEK293-NOX2, PMA-stimulated, NOX inhibitor project, primary screen (AID 1159); details: 45 min, higher = more signal, called active from +8 up or from −8 down; also: test concentration not given here
NADPH oxidase 2 (Homo sapiens), sequence (P04839 whole entry, looked up): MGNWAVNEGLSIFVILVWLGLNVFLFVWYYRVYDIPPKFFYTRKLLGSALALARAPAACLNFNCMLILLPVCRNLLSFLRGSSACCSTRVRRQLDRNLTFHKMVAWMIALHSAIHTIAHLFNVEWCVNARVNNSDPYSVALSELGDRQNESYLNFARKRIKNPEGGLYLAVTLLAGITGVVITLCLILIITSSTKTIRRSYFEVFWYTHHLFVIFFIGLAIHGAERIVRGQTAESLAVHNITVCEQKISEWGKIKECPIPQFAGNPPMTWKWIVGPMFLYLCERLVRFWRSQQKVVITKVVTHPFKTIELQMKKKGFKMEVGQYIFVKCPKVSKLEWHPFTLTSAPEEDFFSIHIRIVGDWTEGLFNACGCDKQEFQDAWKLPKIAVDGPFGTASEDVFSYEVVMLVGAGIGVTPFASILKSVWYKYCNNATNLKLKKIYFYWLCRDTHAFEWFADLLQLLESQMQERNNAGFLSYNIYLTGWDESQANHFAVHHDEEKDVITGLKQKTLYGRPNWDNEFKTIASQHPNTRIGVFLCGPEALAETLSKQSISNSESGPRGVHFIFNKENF

[19] = biological target: NADPH oxidase 4 (Homo sapiens) (UniProt Q9NPH5); assay: compounds shifting NOX4 Amplex Red fluorescence – cell-based, HEK293-NOX4, tetracycline-induced, NOX inhibitor project, primary screen (AID 1160); details: HEK293-NOX4, Amplex Red H2O2 fluorescence, 45 min; higher = more signal, called active from +8 up or from −8 down
NADPH oxidase 4 (Homo sapiens), sequence (Q9NPH5 whole entry, looked up): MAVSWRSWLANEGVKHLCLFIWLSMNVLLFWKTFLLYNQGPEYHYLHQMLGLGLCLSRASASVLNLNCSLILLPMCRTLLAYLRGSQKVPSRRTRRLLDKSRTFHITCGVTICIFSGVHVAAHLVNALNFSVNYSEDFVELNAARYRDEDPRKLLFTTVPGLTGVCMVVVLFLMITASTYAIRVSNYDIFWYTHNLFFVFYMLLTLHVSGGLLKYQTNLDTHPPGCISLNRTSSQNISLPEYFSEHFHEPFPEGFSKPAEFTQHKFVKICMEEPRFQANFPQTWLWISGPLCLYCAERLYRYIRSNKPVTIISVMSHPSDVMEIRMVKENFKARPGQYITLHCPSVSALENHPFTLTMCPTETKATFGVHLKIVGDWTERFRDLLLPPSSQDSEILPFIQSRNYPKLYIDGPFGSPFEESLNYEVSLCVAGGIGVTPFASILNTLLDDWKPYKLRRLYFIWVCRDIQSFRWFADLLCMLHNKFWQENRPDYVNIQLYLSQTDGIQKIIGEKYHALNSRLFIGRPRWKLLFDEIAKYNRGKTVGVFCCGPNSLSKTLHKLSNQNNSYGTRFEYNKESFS

[20] = biological target: NADPH oxidase 5 (Homo sapiens) (UniProt Q96PH1); assay: compounds shifting NOX5 Amplex Red fluorescence – cell-based, HEK293-NOX5, NOX inhibitor project, primary screen (AID 1161); details: HEK293-NOX5, ionomycin, 45 min, higher = more signal
NADPH oxidase 5 (Homo sapiens), sequence (Q96PH1 whole entry, looked up): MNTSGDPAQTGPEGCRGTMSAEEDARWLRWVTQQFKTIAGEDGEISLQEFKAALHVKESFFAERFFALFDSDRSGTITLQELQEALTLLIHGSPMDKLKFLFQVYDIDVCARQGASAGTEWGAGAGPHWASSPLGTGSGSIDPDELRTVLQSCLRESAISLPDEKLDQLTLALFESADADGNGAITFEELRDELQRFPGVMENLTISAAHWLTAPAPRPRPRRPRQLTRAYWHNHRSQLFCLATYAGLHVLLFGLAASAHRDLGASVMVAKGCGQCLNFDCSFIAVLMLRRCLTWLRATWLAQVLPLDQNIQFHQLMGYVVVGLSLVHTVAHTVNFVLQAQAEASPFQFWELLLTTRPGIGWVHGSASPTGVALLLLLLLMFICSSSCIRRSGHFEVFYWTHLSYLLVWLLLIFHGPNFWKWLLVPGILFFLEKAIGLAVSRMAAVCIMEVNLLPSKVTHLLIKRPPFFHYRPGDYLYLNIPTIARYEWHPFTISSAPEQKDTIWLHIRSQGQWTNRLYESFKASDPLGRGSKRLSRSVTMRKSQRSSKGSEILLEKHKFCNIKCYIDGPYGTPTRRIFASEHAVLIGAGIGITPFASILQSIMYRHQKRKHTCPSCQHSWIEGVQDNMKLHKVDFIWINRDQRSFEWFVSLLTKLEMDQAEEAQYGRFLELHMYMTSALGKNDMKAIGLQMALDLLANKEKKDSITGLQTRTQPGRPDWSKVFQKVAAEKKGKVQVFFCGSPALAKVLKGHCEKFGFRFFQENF

In the case of C=C(CCCC)/C(=C/C[C@H](OC(=O)c1ccncc1)c1cccc(OCCO)c1)c1cnc2ccccc2c1, the composite z-score [1] is reported as 0.24, the z-score [2] is reported as -1.58 (inactive) and the z-score [3] is reported as 0.124 (inactive). For the same compound, the z-score [4] was 2.6 (inactive), the z-score [5] was 0.256 (inactive) and the composite z-score [6] was 0.905. For the same compound, the composite z-score [7] was 0.0155, the composite z-score (Torsin-1A (Homo sapiens) [8]) was 0.947 and the composite z-score (Torsin-1A (Homo sapiens) [9]) was 0.706. The composite z-score [10] was 1.78, the z-score [11] was -0.639 (inactive) and the composite z-score [12] was 0.0429. For the same compound, the z-score [13] was 23.9 (active), the z-score [14] was 7.01 (inactive) and the z-score [15] was 1.5 (inactive). The z-score [16] was 1.26 (inactive), the z-score [17] was -0.282 and the z-score [18] was -0.777 (inactive). For the same compound, the z-score [19] was -0.293 (inactive) and the z-score [20] was -1.82.

For CN(C)CCCC[C@@H]1NC(=O)[C@@H]2C[C@H](C(=O)NCCCCCN)[C@H](c3cccc(OCCO)c3)N2C1=O, the composite z-score [1] was 0.132, the z-score [2] was -0.716 (inactive) and the z-score [3] was -0.241 (inactive). The z-score [4] was -0.118 (inactive), the z-score [5] was -0.469 (inactive) and the composite z-score [6] was 0.909. For the same compound, the composite z-score [7] was -0.101, the composite z-score (Torsin-1A (Homo sapiens) [8]) was 0.433 and the composite z-score (Torsin-1A (Homo sapiens) [9]) was 0.0162. The composite z-score [10] was 1.58, the z-score [11] was 2.96 (inactive) and the composite z-score [12] was 0.25. For the same compound, the z-score [13] was 1.11 (inactive), the z-score [14] was -0.469 (inactive) and the z-score [15] was -1.52 (inactive). For the same compound, the z-score [16] was -2.07 (inactive), the z-score [17] was 2.77 and the z-score [18] was 0.635 (inactive). The z-score [19] was 0.585 (inactive) and the z-score [20] was 1.57.

With CCCCC(O)C1C=CC2C(=O)N(c3ccccc3)C(=O)C2N1Nc1ccccc1 (stereo not given) the composite z-score [1] was -0.152, the z-score [2] was 0.564 (inactive) and the z-score [3] was -0.279 (inactive). The z-score [4] was 0.257 (inactive), the z-score [5] was 0.875 (inactive) and the composite z-score [6] was 0.682. It also gave a composite z-score [7] of 0.0278, a composite z-score (Torsin-1A (Homo sapiens) [8]) of -0.0483 and a composite z-score (Torsin-1A (Homo sapiens) [9]) of 0.0691. The composite z-score [10] was -1.35, the z-score [11] was -0.274 (inactive) and the composite z-score [12] was 0.139. For the same compound, the z-score [13] was 4.52 (inactive), the z-score [14] was 0.786 (inactive) and the z-score [15] was -0.196 (inactive). The z-score [16] was 1.17 (inactive), the z-score [17] was -0.439 and the z-score [18] was -1.17 (inactive). The z-score [19] was -2.93 (inactive) and the z-score [20] was -2.06.

With O=C(NCc1ccccc1)[C@@H]1c2ccccc2C(=O)N(Cc2ccc(OC(F)(F)F)cc2)[C@H]1c1ccc(CO)cc1 the composite z-score [1] was -0.134, the z-score [2] was -0.495 (inactive) and the z-score [3] was 0.0274 (inactive). The z-score [4] was 0.208 (inactive), the z-score [5] was 0.129 (inactive) and the composite z-score [6] was -0.756. The composite z-score [7] was 0.0102, the composite z-score (Torsin-1A (Homo sapiens) [8]) was 0.521 and the composite z-score (Torsin-1A (Homo sapiens) [9]) was 0.162. The composite z-score [10] was -0.493, the z-score [11] was 0.39 (inactive) and the composite z-score [12] was 0.656. The z-score [13] was 3.9 (inactive), the z-score [14] was 0.566 (inactive) and the z-score [15] was 1.56 (inactive). The z-score [16] was 0.158 (inactive), the z-score [17] was 0.503 and the z-score [18] was -3.06 (inactive). For the same compound, the z-score [19] was 0.263 (inactive) and the z-score [20] was 0.401.

For COC(=O)[C@@]1(Cc2ccc(OC)cc2)[C@H]2c3cc(C(=O)N4CCCC4)n(Cc4c(CO)[nH]cc(C)c4=O)c3C[C@H]2CN1C(=O)c1ccccc1, the composite z-score [1] was 0.702, the z-score [2] was -1.1 (inactive) and the z-score [3] was -0.101 (inactive). The z-score [4] was 0.37 (inactive), the z-score [5] was 1.41 (inactive) and the composite z-score [6] was 1.51. For the same compound, the composite z-score [7] was 0.0569, the composite z-score (Torsin-1A (Homo sapiens) [8]) was 0.272 and the composite z-score (Torsin-1A (Homo sapiens) [9]) was 1.25. For the same compound, the composite z-score [10] was -0.65, the z-score [11] was -0.552 (inactive) and the composite z-score [12] was 0.213. For the same compound, the z-score [13] was 0.843 (inactive), the z-score [14] was -0.163 (inactive) and the z-score [15] was 0.455 (inactive). The z-score [16] was -1.46 (inactive), the z-score [17] was 2.57 and the z-score [18] was 0.753 (inactive). For the same compound, the z-score [19] was 0.386 (inactive) and the z-score [20] was -4.96.

In the case of COC(=O)C(CC#Cc1ccc2c(c1)[C@]1(C(=O)N2)[C@H](c2ccc(OCCO)cc2)N2[C@H](c3ccccc3)[C@H](c3ccccc3)OC(=O)[C@H]2[C@@H]1C(=O)N1CCCCCCC1)C(=O)OC, the composite z-score [1] is reported as 1.33, the z-score [2] is reported as -1.99 (inactive) and the z-score [3] is reported as -1.14 (inactive). The z-score [4] was 0.622 (inactive), the z-score [5] was -0.159 (inactive) and the composite z-score [6] was 2.97. For the same compound, the composite z-score [7] was 1.88, the composite z-score (Torsin-1A (Homo sapiens) [8]) was 2.01 and the composite z-score (Torsin-1A (Homo sapiens) [9]) was 1.9. For the same compound, the composite z-score [10] was 0.582, the z-score [11] was -0.598 (inactive) and the composite z-score [12] was 2.67. The z-score [13] was 7.3 (inactive), the z-score [14] was 1.59 (inactive) and the z-score [15] was 0.309 (inactive). For the same compound, the z-score [16] was 0.712 (inactive), the z-score [17] was -0.173 and the z-score [18] was 0.783 (inactive). The z-score [19] was 0.196 (inactive) and the z-score [20] was 1.44.

With COc1cc(CO)cc(I)c1O[C@H]1C=C(C(=O)NCCO)C[C@@H]2O[C@H]12 the composite z-score [1] was 0.815, the z-score [2] was -4.18 (inactive) and the z-score [3] was -0.583 (inactive). The z-score [4] was 3.65 (inactive), the z-score [5] was 3.07 (inactive) and the composite z-score [6] was 0.717. It also gave a composite z-score [7] of -0.0589, a composite z-score (Torsin-1A (Homo sapiens) [8]) of 1.58 and a composite z-score (Torsin-1A (Homo sapiens) [9]) of 0.125. The composite z-score [10] was 1.59, the z-score [11] was -0.211 (inactive) and the composite z-score [12] was 0.369. The z-score [13] was 11.1 (active), the z-score [14] was 3.45 (inactive) and the z-score [15] was 2.06 (inactive). For the same compound, the z-score [16] was 2 (inactive), the z-score [17] was 0.179 and the z-score [18] was 1.46 (inactive). For the same compound, the z-score [19] was -0.691 (inactive) and the z-score [20] was -6.01.

With C[C@]1(C(=O)O)c2ccccc2C(=O)N(Cc2cc(F)cc(C(F)(F)F)c2)[C@H]1c1ccc(CO)cc1 the composite z-score [1] was -0.0056, the z-score [2] was -2.56 (inactive) and the z-score [3] was -2.17 (inactive). The z-score [4] was -0.502 (inactive), the z-score [5] was -0.172 (inactive) and the composite z-score [6] was 0.0949. It also gave a composite z-score [7] of -0.152, a composite z-score (Torsin-1A (Homo sapiens) [8]) of -0.0875 and a composite z-score (Torsin-1A (Homo sapiens) [9]) of 0.154. The composite z-score [10] was 0.505, the z-score [11] was -0.169 (inactive) and the composite z-score [12] was -0.261. The z-score [13] was 2.63 (inactive), the z-score [14] was -0.0481 (inactive) and the z-score [15] was -0.992 (inactive). The z-score [16] was -0.927 (inactive), the z-score [17] was 1.27 and the z-score [18] was 0.477 (inactive). For the same compound, the z-score [19] was -1.43 (inactive) and the z-score [20] was -2.26.
